This note sets out measurements from PubChem BioAssay (NCATS).

Inconclusive results are not listed. Values without a mark were called inactive. The source made the active and inactive calls. Unless noted, calls come from the whole dose curve; as a rule, active = well fitted curve in the direction sought with a large enough effect; inconclusive = small, poorly fitted or top-dose-only effect, or another doubt; inactive = no such curve, though single readings can be large; an effect the other way counts as inactive or inconclusive.

The target of assay [1] is Voltage-gated inwardly rectifying potassium channel KCNH2 (Homo sapiens) (UniProt Q12809). In words: qHTS Assay for Small Molecule Inhibitors of the Human hERG Channel Activity (AID 588834).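 Note: lower thallium flux fluorescence means stronger hERG block; nearly all actives have a fitted effect of over 50% in size.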 Note: potency is the fitted concentration of half-maximal effect. Summed up: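 Thallium serves as surrogate for K+ influx through BacMam-delivered hERG in U2OS cells. Compounds are added for about 10 minutes after dye loading; stimulation buffer then starts flux, monitored kinetically on FDSS.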
On the technique in general: qHTS replaces the single test concentration by a dilution series.

A short description of assay [2]: S16 Schwann cell viability assay (CellTiter-Glo assay) (AID 624031).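 Note: native untransfected S16 rat Schwann cells; plate controls were DMSO-treated cells for no effect and cell-free wells for full effect; nearly all actives have a fitted effect of over 70% in size.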 Summed up:
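Counter-screen for cytotoxicity: parental S16 rat Schwann cells lacking the PMP22 reporters, treated 24 h with compound, viability from cellular ATP by CellTiter-Glo luminescence, normalized to DMSO (0%) and no-cell wells.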

The nature of assay [3]: S16 Schwann cell PMP22 intronic element firefly luciferase assay (AID 624032). Note: nearly all actives have a fitted effect of over 30% in size. Note: potency is the fitted concentration of half-maximal effect. In outline: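 Luciferase reporter of PMP22 intronic-element expression in stably transfected S16 rat Schwann cells, read by ONE-Glo luminescence after 24 h compound exposure at 37 C. Activity scaled between DMSO (0%) and positive-control PTC124; concentration-effect curves quality-classified.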

The nature of assay [4]: S16 Schwann cell PMP22 intronic element beta-lactamase assay (AID 624044; calls by dose curve;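 note: 0% = DMSO and -100% = potassium clavulanate positive control; nearly all actives have a fitted effect of over 15% in size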). The conditions noted are these: S16 rat Schwann cells, PMP22 element beta-lactamase FRET, 24 h; ratio activity, negative = inhibition: at 38.3 µM (top of the series) unless noted. In outline:
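Beta-lactamase reporter under a PMP22 intronic regulatory element in stable S16 rat Schwann cells; 24 h compound exposure. 460 nm blue signal normalized between DMSO (0%) and potassium clavulanate, with 535 nm FRET tracking viability; curves classed by r2 and response.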

Assay [5] concerns the target Luciferin 4-monooxygenase (Photinus pyralis) (UniProt P08659). In words: Biochemical firefly luciferase enzyme assay for NPC (AID 624030).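 Note: purified P. pyralis luciferase at 10 nM with luciferin and ATP substrate; 0% = DMSO and -100% = full luciferase inhibition by PTC124 control; nearly all actives have a fitted effect of over 70% in size.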 Summed up: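 Direct inhibition of firefly luciferase enzyme (10 nM final, 50 mM Tris Acetate) assessed by luminescence within 5 minutes. Percent activity scaled between DMSO and PTC124 positive control, with concentration-effect curves classified by fit quality and response.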

Sequence of Voltage-gated inwardly rectifying potassium channel KCNH2 (Homo sapiens) (Q12809 whole entry, looked up): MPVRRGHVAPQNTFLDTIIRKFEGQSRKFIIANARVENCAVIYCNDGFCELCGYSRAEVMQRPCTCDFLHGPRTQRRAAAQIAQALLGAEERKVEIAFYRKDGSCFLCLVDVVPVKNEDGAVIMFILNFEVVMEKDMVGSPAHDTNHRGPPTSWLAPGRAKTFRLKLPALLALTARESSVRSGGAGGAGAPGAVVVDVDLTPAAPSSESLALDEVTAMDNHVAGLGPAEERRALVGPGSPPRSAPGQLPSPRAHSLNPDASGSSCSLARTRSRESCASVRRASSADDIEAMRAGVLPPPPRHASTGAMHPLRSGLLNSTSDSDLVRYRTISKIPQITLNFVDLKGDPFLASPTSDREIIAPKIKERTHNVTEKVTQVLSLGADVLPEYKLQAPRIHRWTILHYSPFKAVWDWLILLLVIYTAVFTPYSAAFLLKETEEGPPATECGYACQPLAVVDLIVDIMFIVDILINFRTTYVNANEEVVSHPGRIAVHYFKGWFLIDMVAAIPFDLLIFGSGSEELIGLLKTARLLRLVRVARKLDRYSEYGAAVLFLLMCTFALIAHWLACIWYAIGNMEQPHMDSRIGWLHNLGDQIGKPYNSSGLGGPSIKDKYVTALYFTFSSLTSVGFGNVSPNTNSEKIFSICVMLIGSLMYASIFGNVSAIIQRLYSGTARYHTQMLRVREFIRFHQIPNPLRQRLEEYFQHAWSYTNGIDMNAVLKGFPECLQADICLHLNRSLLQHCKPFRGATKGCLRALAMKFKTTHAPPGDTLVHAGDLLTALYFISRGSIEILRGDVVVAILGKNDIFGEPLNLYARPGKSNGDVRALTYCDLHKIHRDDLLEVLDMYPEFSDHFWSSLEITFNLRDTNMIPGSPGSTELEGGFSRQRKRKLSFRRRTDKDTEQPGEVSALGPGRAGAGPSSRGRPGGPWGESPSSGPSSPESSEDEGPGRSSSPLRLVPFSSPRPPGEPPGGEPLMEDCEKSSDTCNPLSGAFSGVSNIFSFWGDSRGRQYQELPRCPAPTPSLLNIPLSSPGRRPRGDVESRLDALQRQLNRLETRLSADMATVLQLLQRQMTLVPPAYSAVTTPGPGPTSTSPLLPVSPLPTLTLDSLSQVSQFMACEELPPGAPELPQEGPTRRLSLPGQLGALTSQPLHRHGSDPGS
Sequence of Luciferin 4-monooxygenase (Photinus pyralis) (P08659 whole entry, looked up): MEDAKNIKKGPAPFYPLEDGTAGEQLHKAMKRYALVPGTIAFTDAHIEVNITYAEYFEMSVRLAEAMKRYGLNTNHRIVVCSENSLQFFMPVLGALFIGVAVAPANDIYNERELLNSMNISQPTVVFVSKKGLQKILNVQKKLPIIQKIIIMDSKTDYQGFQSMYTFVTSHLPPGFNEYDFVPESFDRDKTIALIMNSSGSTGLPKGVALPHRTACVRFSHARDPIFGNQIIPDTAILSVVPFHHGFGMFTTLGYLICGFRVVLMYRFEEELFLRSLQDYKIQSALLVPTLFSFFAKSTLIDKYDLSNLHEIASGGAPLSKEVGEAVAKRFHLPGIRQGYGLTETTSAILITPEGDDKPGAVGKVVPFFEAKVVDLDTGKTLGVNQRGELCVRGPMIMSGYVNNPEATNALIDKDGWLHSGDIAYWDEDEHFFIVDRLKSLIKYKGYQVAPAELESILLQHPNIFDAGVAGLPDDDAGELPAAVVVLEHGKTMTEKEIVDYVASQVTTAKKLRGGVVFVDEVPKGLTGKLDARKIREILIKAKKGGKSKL

In the case of `O=S(=O)(O)CCCS(=O)(=O)O`, the Potency entry in assay [1], in assay [2] and in assay [3] was “inactive” in each case.
Turning to `CC(C)C1=CC2=CC[C@@H]3[C@](C)(CCC[C@@]3(C)C(=O)O)[C@H]2CC1`, the Potency entry in assay [1], in assay [2] and in assay [3] was “inactive” each time. Moreover, the ratio activity, negative = inhibition in assay [4] is -5.72%.
Consider `CCOC(=O)Cc1ccc(-c2ccccc2)cc1`, for which the Potency entry in assay [1], in assay [2] and in assay [3] was “inactive” each time. Moreover, the ratio activity, negative = inhibition in assay [4] is 4.96%.
For the molecule `CCOc1ccc(NC(=S)Nc2ccc(OCC)cc2)cc1`, the Potency entry in assay [1] and in assay [2] was “inactive” each time. Moreover, the ratio activity, negative = inhibition in assay [4] was -1.68%.
As to `CS(=O)(=O)c1ccc([C@@H](O)[C@@H](COC(=O)CN)NC(=O)C(Cl)Cl)cc1`, the Potency result in assay [1], in assay [2] and in assay [3] was “inactive” throughout. Besides, the ratio activity, negative = inhibition in assay [4] was 3.99%.
Consider `CC(C)OC(=O)Nc1ccc2nc(-c3cscn3)[nH]c2c1`, for which the Potency entry in assay [1] and in assay [3] was “inactive” in each case.
Turning to `CN1C(C(=O)Nc2ccccn2)C(=O)c2sc(Cl)cc2S1(=O)=O` (stereo not given), the Potency entry in assay [1] and in assay [2] was “inactive” in each case. Moreover, the ratio activity, negative = inhibition in assay [4] was 6.16%.
With `Cc1nc(NS(=O)(=O)c2ccc(N)cc2)nc(C)c1Br`, the Potency entry in assay [1], in assay [2] and in assay [3] was “inactive” in each case. For the same molecule, the ratio activity, negative = inhibition in assay [4] was 0.0634%.
For the molecule `O=C(c1cc2ccccc2o1)N1CCN(Cc2ccccc2)CC1`, the Potency entry in assay [1], in assay [2] and in assay [3] was “inactive” in each case. In assay [4], the ratio activity, negative = inhibition is 2.34%.
For the molecule `COc1ccc2c(=O)c(C)c(-c3ccccc3)oc2c1CN(C)C`, the Potency entry in assay [1], in assay [2] and in assay [3] was “inactive” in each case. Also, in assay [4], the ratio activity, negative = inhibition was -18.3%.
For the molecule `Oc1cc(O)cc(O)c1`, the Potency result in assay [1], in assay [2] and in assay [3] was “inactive” each time. Further, the ratio activity, negative = inhibition in assay [4] was 10.4%.
Take `CC(C)(C)c1ccc2c(S(=O)(=O)O)c(C(C)(C)C)ccc2c1`: the Potency result in assay [1], in assay [2] and in assay [3] was “inactive” throughout.
Take `CN(C)CCCSc1ccccc1NC(=O)/C=C/c1ccccc1`: the Potency entry in assay [5], in assay [2] and in assay [3] was “inactive” in each case.
Consider `CCOC(=O)c1c[nH]c2cc(OCC(C)C)c(OCC(C)C)cc2c1=O`, for which the Potency entry in assay [5], in assay [2] and in assay [3] was “inactive” each time.
Regarding `Cc1c(Cl)cccc1Nc1ncccc1C(=O)O`, the Potency result in assay [1], in assay [2] and in assay [3] was “inactive” throughout. Also, in assay [4], the ratio activity, negative = inhibition was -7.17%.
On to `CCC(C(=O)NC(N)=O)c1ccccc1` (stereo not given), for which the Potency result in assay [1], in assay [2] and in assay [3] was “inactive” throughout. Moreover, the ratio activity, negative = inhibition in assay [4] was 8.54%.
In the case of `CC(C)c1nc(N(C)S(C)(=O)=O)nc(-c2ccc(F)cc2)c1/C=C/C(O)CC(O)CC(=O)O` (stereo not given), the Potency in assay [1] is 14.1 µM (active). Moreover, the Potency entry in assay [2] and in assay [3] was “inactive” in each case.
In the case of `O=P(O)(O)OP(=O)(O)O`, the Potency result in assay [5] and in assay [2] was “inactive” each time. Also, in assay [3], the Potency was 1.81 µM (active).
Regarding `CN(C)C=Nc1c(I)cc(I)c(CCC(=O)O)c1I`, the Potency entry in assay [1], in assay [2] and in assay [3] was “inactive” throughout. In assay [4], the ratio activity, negative = inhibition is 2.26%.
For the molecule `O=C(O[C@H]1CN2CCC1CC2)N1CCc2ccccc2[C@@H]1c1ccccc1`, the Potency result in assay [5] and in assay [2] was “inactive” throughout.
For the molecule `CC1CCCCN1CCCOC(=O)c1ccccc1` (stereo not given), the Potency result in assay [5], in assay [2] and in assay [3] was “inactive” each time.
As to `O=C1N=C2SCCN2C(=O)C1Cc1ccc(Cl)cc1` (stereo not given), the Potency result in assay [1], in assay [2] and in assay [3] was “inactive” in each case. The ratio activity, negative = inhibition in assay [4] was 0.0729%.
Regarding `CCCCC[C@H](O)/C=C/[C@@H]1[C@H]2C/C(=C/CCCC(=O)O)O[C@H]2C[C@H]1O`, the Potency entry in assay [1], in assay [2] and in assay [3] was “inactive” in each case.
In the case of `CCCCC[C@H](O)/C=C/[C@H]1[C@H](O)CC(=O)[C@@H]1C/C=C\CCCC(=O)O`, the Potency entry in assay [1] and in assay [2] was “inactive” in each case. The ratio activity, negative = inhibition in assay [4] was -1.59%.
For `C[C@H](O)CN(C)C`, the Potency entry in assay [5], in assay [2] and in assay [3] was “inactive” in each case.
For `CCCOc1cc(N)ccc1C(=O)OCCN(CC)CC`, the Potency entry in assay [1], in assay [2] and in assay [3] was “inactive” each time. Also, the ratio activity, negative = inhibition in assay [4] is 1.14% [at 17.1 µM].
For the molecule `FC(F)(F)C(F)(F)C(F)(F)C(F)(F)C(F)(F)C(F)(F)F`, the Potency entry in assay [5], in assay [2] and in assay [3] was “inactive” throughout.
`COc1cc(C)c(/C=C/C(C)=C/C=C/C(C)=C/C(=O)O)c(C)c1C`: the Potency result in assay [1] and in assay [2] was “inactive” in each case. The Potency in assay [3] was 0.572 µM (active). In addition, the ratio activity, negative = inhibition in assay [4] is -28.2%.
Regarding `O=P(O)(O)OP(=O)(O)OP(=O)(O)O`, the Potency entry in assay [1], in assay [2] and in assay [3] was “inactive” in each case. Moreover, the ratio activity, negative = inhibition in assay [4] was -5.37%.
Regarding `C[C@]12CC[C@@H]3c4ccc(OC(=O)c5ccccc5)cc4CC[C@H]3[C@@H]1CC[C@@H]2O`, the Potency entry in assay [5] and in assay [2] was “inactive” each time. Moreover, the Potency in assay [3] is 3.61 µM (active).
With `[O]=[Bi][O]C(=O)[O][Bi]=[O]`, the Potency entry in assay [1], in assay [2] and in assay [3] was “inactive” in each case. Also, in assay [4], the ratio activity, negative = inhibition is -4.42%.
With `CC(C)=CCC/C(C)=C/C=C/C(C)=C/C=C/C(C)=C/C=C/C=C(C)/C=C/C=C(C)/C=C/C=C(\C)CCC=C(C)C`, the Potency result in assay [5], in assay [2] and in assay [3] was “inactive” in each case.
As to `O=C(OC1C[C@@H]2CC3C[C@H](C1)N2CC3=O)c1c[nH]c2ccccc12` (stereo not given in full), the Potency entry in assay [5], in assay [2] and in assay [3] was “inactive” throughout. The ratio activity, negative = inhibition in assay [4] was -0.0634%.
Turning to `C(=C\c1ccncc1)/c1ccccc1`, the Potency result in assay [3] is “inactive”. The ratio activity, negative = inhibition in assay [4] was -6.31%.
